Growth data for 16 molecules are collected here from PubChem BioAssay (NCI).

The panel holds about 83,000 compounds, 20% with a hit somewhere; the sample as a whole holds those more often.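 Step 1: grow cells in 96-well plates. Step 2: add test compound at a single concentration. Step 3: incubate 48 h. Step 4: record percent growth.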 Calls of active or inactive are those of the source. The calls were made as follows: active = growth percent below 10; inactive = the rest.

The subject of the assay is COLO 205 colon. The experiment in a line: NCI-60 one-dose screen, 48 h (100 = growth as untreated, 0 = no growth, -100 = all killed). The note with it: 10 µM.
Consider `O=C1Cc2cc(CCN3CCN(c4nsc5ccccc45)CC3)c(Cl)cc2N1`, for which the growth was 109% (inactive).

With `Nc1ccccc1NC(=O)c1ccc(CCCC(=O)Nc2ccc(C3CC3N)cc2)cc1` (stereo unspecified), the growth is -5.7% (active).

In the case of `CC(C)Cc1ccc([C@H](C)C(=O)O)cc1`, the growth was 113% (inactive).

For `COc1cc2c3c(n(C4CCN(C)CC4)c(=O)c2cc1OC)-c1cc2c(cc1C3=O)OCO2`, the growth is 59.5% (inactive).

On to `CN(C)c1nc(N)c2nccnc2n1`, for which the growth was 100% (inactive).

With `COc1ccc(CCN2CCC(Nc3nc4ccccc4n3Cc3ccc(F)cc3)CC2)cc1`, the growth is -65.7% (active).

Turning to `CNC(=O)c1c(I)c(NC(C)=O)c(I)c(C(=O)O)c1I`, the growth is 118% (inactive).

`C[C@H]1[C@H](OC(=O)CCC(=O)O)O[C@@H]2O[C@]3(C)CC[C@H]4[C@H](C)CC[C@@H]1[C@@]24OO3`: the growth is -5.69% (active).

Take `Nc1cc(-c2ccncc2)c[nH]c1=O`: the growth was 113% (inactive).

`COc1ccc2c(c1)C(CC(=O)NN)CCC2` (stereo unspecified): the growth was 113% (inactive).

Consider `CCCCc1oc2ccccc2c1C(=O)c1cc(I)c(OCCN(CC)CC)c(I)c1`, for which the growth is -79.8% (active).

Turning to `Clc1ccc2c(c1)C(N1CCNCC1)=Nc1ccccc1O2`, the growth is -65.9% (active).

Turning to `COc1ccc(Cc2cnc(N)nc2N)cc1OC`, the growth was 108% (inactive).

Consider `COc1ccc(C(=O)CSc2nc(-c3cc(OC)ccc3OC)cc(-c3ccc(OC)cc3)c2C#N)cc1`, for which the growth is 98.8% (inactive).

For the molecule `CCCCCOC(=O)Nc1nc(=O)n(C2O[C@H](C)[C@@H](O)[C@H]2O)cc1F` (stereo partly specified), the growth was 106% (inactive).

On to `C[C@@H](O)[C@H]1C(=O)N2C(C(=O)O)=C(SCCN=CN)C[C@H]12`, for which the growth was -25.8% (active).
